Shown are actives, neighbours in structure and some others; about 4.9% of the full set was active somewhere.
PP1 inh = PP1-alpha phosphatase inhibitors, primary screen, counter-screen for PP5 inhibitor project, biochemical, fluorescence, OMFP substrate, single point; 320,000 tested, 0.9% active; inhibition, % at 6.7 µM; AID 2235, 2010; Serine/threonine-protein phosphatase PP1-alpha catalytic subunit (Homo sapiens), P62136; purified PP1alpha;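 active = inhibition above the mean inhibition of all tested compounds plus 3 SD, computed separately for each screening campaign, cut at about 15% in these data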
Target sequence (P62136 whole entry, looked up): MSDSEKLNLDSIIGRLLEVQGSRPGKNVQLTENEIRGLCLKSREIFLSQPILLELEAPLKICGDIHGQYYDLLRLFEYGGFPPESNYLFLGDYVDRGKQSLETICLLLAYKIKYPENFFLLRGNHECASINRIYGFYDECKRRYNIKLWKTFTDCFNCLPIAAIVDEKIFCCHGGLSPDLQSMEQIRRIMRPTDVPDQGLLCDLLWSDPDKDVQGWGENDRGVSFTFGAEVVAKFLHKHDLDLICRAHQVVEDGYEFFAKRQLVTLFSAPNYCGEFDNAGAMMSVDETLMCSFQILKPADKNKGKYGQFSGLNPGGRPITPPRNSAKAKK
Beta cell apopt = inhibitors of cytokine-induced beta cell apoptosis, primary screen, luminescence; INS-1E cytokine-induced death, ATP luminescence, 48 h; percent of positive-control rescue, neutral wells zero; protection from apoptosis, % (test concentration not listed); 300,000 tested, 0.8% active; AID 435005, 2010;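 active = Every replicate reaches about 75%, or at least half do and their mean reaches it too, limit read from the data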;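 note: 0% = cytokine-treated negative control wells and 100% = positive control rescue; higher means more ATP so stronger rescue from cytokine killing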
CSC inhib = cancer stem cell viability inhibitors, primary screen, luminescence | inhibition, % at 7.5 µM | 300,000 tested, 1.1% active | cancer stem cell-like cells viability; in the data active = inhibition above about 75%; tested in HMLE shEcad cells
Mdm2 MdmX PPI = inhibitors of human Mdm2-MdmX association, primary screen, cell-based, luminescence, split luciferase, SaOS-2, uHTS. SaOS-2 split-luciferase Mdm2/MdmX complementation. inhibition, % at 8 µM. 330,000 tested, 3% active. AID 485346, 2010;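 active = inhibition of at least 50% at 8 µM in the primary screen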
Calb FLC = C. albicans growth inhibition with fluconazole, primary screen, CaCi-2 strain, Alamar Blue fluorescence; AID 1979, 2009; 300,000 tested, 0.57% active; C. albicans CaCi-2 (fluconazole-resistant clinical isolate) + fluconazole, 48 h; growth inhibition, % (concentration not given with the values);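 active = growth inhibition above about 58% in most replicates, limit read from the data, passing the limit was not always enough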;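 note: all wells also contain fluconazole at 8 µg/ml as a sub-toxic cotreatment; 0% = median of DMSO wells and 100% = median of geldanamycin control wells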
PP5 primary = PP5 phosphatase inhibitors, primary screen, biochemical, fluorescence. 320,000 tested, 0.18% active. inhibition, % at 6.7 µM. Serine/threonine-protein phosphatase 5 (Homo sapiens), P53041. purified PP5c, OMFP substrate fluorescence. AID 1987, 2009;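 active = inhibition above the campaign's mean inhibition across all tested compounds plus 3 SD, cut at about 9.5% in these data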;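 note: 0% = DMSO only and 100% = 100 µM cantharidin control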
PP5 conf = PP5 phosphatase inhibitors, confirmation, biochemical, fluorescence, human. shares compounds with PP5 primary. Purified PP5, fluorogenic phosphatase substrate. inhibition, % at 6.7 µM. 460 tested, 22% active. AID 2331, 2010; in the data active = inhibition above about 9.5%
PP1 counter 3x = PP1 phosphatase inhibitors, counter-screen for PP5 inhibitor project, biochemical, fluorescence, triplicate. shares compounds with PP5 primary. PP1 enzyme, fluorescent phosphatase substrate. inhibition, % at 6.7 µM. 460 tested, 4% active. AID 2355, 2010; in the data active = inhibition above about 16%
Numbers without * were called inactive.

How did COC(=O)c1ccc(NC(=O)C2C3C=CC(O3)C2C(=O)O)cc1 (configuration not stated) do in these assays?
PP1 inh: 8; Beta cell apopt: -2; CSC inhib: -8; Mdm2 MdmX PPI: 6; Calb FLC: -4; PP5 primary: 21*; PP5 conf: 5; PP1 counter 3x: 6

Results for COc1ccc(-c2csc3nc(-c4cccnc4)nc(N4CCC(C(N)=O)CC4)c23)cc1OC ?
PP1 inh: 1; Beta cell apopt: -26; CSC inhib: -3; Mdm2 MdmX PPI: 42; Calb FLC: 27; PP5 primary: 3

How did COC(=O)CCC(=O)OC1(C)C(=O)C=C2C=C(C3CC3)N(CCc3c[nH]c4ccccc34)C=C2C1=O (configuration not stated) do in these assays?
PP1 inh: 11; Beta cell apopt: -1; CSC inhib: 9; Mdm2 MdmX PPI: -21; Calb FLC: 15; PP5 primary: 8

What do the screens show for `Cc1ccc(C)c(NC(=O)C2C3C=CC(O3)C2C(=O)O)c1` (configuration not stated)?
Mdm2 MdmX PPI: -22; Calb FLC: 8

What do the screens show for `COC(=O)CCC(=O)OC1(C)C(=O)C=C2C=C(C3CC3)N(CCCOC(C)C)C=C2C1=O` (configuration not stated)?
PP1 inh: 5; Beta cell apopt: -7; CSC inhib: 23; Mdm2 MdmX PPI: 6; Calb FLC: 3; PP5 primary: 10*; PP5 conf: 35*; PP1 counter 3x: 11

What do the screens show for `COC(=O)c1ccc(NC(=O)C2C3C=CC(C3)C2C(=O)O)cc1` (configuration not stated)?
PP1 inh: 2; Beta cell apopt: -1; CSC inhib: 4; Mdm2 MdmX PPI: 8; Calb FLC: 4; PP5 primary: -4

Results for CCNC(=S)NS(=O)(=O)c1ccc(CC)cc1 ?
PP1 inh: -1; Beta cell apopt: -5; CSC inhib: -8; Mdm2 MdmX PPI: 13; Calb FLC: 0; PP5 primary: 10.0*; PP5 conf: -3; PP1 counter 3x: -2

How did COC(=O)CCC(=O)OC1(C)C(=O)C=C2C=C(C3CC3)N(CCCCO)C=C2C1=O (configuration not stated) do in these assays?
PP1 inh: 7; Beta cell apopt: -4; CSC inhib: -3; Mdm2 MdmX PPI: 9; Calb FLC: -2; PP5 primary: 14*; PP5 conf: 34*; PP1 counter 3x: 2

How did COC(=O)CCC(=O)OC1(C)C(=O)C=C2C=C(C3CC3)N(CCN3CCOCC3)C=C2C1=O (configuration not stated) do in these assays?
PP1 inh: 1; Beta cell apopt: -2; CSC inhib: -14; Mdm2 MdmX PPI: -6; Calb FLC: 8; PP5 primary: 9

Results for C=CCN1C=C2C(=O)C(C)(OC(=O)CCC(=O)OC)C(=O)C=C2C=C1C1CC1 (configuration not stated) ?
PP1 inh: -3; Beta cell apopt: -3; CSC inhib: -9; Mdm2 MdmX PPI: -29; Calb FLC: 6; PP5 primary: 9

How did CCOC(=O)[C@H]1[C@H]2COc3ccc(OC)cc3[C@@H]2N2C(=O)c3ccccc3NC(=O)[C@@]12C do in these assays?
PP1 inh: 0; Beta cell apopt: -5; CSC inhib: 10; Mdm2 MdmX PPI: -20; PP5 primary: -1

How did CC(=O)c1ccc(S(=O)(=O)N2CCN(S(=O)(=O)c3ccccc3C(F)(F)F)CC2)cc1 do in these assays?
PP1 inh: 3; Beta cell apopt: -3; CSC inhib: -17; Mdm2 MdmX PPI: 15; Calb FLC: 4; PP5 primary: -1

Results for COC(=O)CCC(=O)OC1(C)C(=O)C=C2C=C(C3CC3)N(CCc3ccccn3)C=C2C1=O (configuration not stated) ?
PP1 inh: 2; Beta cell apopt: -7; CSC inhib: -4; Mdm2 MdmX PPI: 13; Calb FLC: 5; PP5 primary: 11*; PP5 conf: 42*; PP1 counter 3x: 19*

Results for Cc1onc(-c2c(F)cccc2Cl)c1C(=O)NCCc1ccncc1 ?
PP1 inh: 0; Beta cell apopt: -4; CSC inhib: 2; Mdm2 MdmX PPI: 1; Calb FLC: 21; PP5 primary: 1

What do the screens show for `COC(=O)CCC(=O)OC1(C)C(=O)C=C2C=C(C3CC3)N(C(CO)CO)C=C2C1=O` (configuration not stated)?
PP1 inh: 8; Beta cell apopt: -7; CSC inhib: -10; Mdm2 MdmX PPI: 9; Calb FLC: 0; PP5 primary: 4

How did COc1cc(NC(=O)COc2cccc3c2OC(C)(C)C3)cc(OC)c1OC do in these assays?
PP1 inh: 5; Beta cell apopt: 56; CSC inhib: 5; Mdm2 MdmX PPI: 0; PP5 primary: -1

What do the screens show for `COC(=O)CCC(=O)OC1(C)C(=O)C=C2C=C(C3CC3)N(c3ccccc3)C=C2C1=O` (configuration not stated)?
PP1 inh: -1; Beta cell apopt: -4; CSC inhib: 2; Mdm2 MdmX PPI: -9; Calb FLC: 1; PP5 primary: 11*; PP5 conf: 30*; PP1 counter 3x: 10

What do the screens show for `O=C(NC12CC3CC(CC(C3)C1)C2)c1cc(F)c(F)c(F)c1F`?
PP1 inh: 0; Beta cell apopt: 7; CSC inhib: -10; Mdm2 MdmX PPI: -21; Calb FLC: -4; PP5 primary: 2

How did Cc1ccc(NC(=O)C2C3C=CC(O3)C2C(=O)O)c(C)c1 (configuration not stated) do in these assays?
PP1 inh: 3; Beta cell apopt: -8; CSC inhib: 0; Mdm2 MdmX PPI: 12; Calb FLC: -9; PP5 primary: 18*; PP5 conf: 0; PP1 counter 3x: 12

Results for Cc1cccc(NC(=O)C2C3C=CC(O3)C2C(=O)O)c1C (configuration not stated) ?
PP1 inh: 2; Beta cell apopt: -3; CSC inhib: 9; Mdm2 MdmX PPI: 25; Calb FLC: 5; PP5 primary: 10*; PP5 conf: 0; PP1 counter 3x: 4

Screens from PubChem.
